Laboratory results as given in PubChem BioAssay.

Legend:
[1] = test system: Human papillomavirus type 1a protein E7 (residues 44-93); assay: small molecules binding HPV E7 44-93 – biochemical, small-molecule microarray, residues 44-93, 635 nm fluorescence, primary screen (AID 1108); conditions: fluorescence 635 nm, higher = more signal;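 note: E7 fragment applied at 1 µg/mL in TBST for 1 h at 4 C; score combines spot fluorescence with its signal to noise ratio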
[2] = hepatitis C replication reporter changes, two-sided – Huh7 cells, luciferase reporter, HCV replication inhibitor project, primary screen (AID 1109); conditions: Huh7 HCV replicon luciferase reporter, 48 h; higher = more signal;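 note: huh7 hepatoma cells harbouring a luciferase neomycin HCV replicon reporter; luciferase luminescence as measure of HCV replicon replication; test concentration not given here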
[3] = biological target: Left-right determination factor 2 (Homo sapiens) (UniProt O00292); assay: small molecules binding LEFTY2 protein – biochemical, small-molecule microarray, 635 nm fluorescence scan, primary screen (AID 1110); conditions: higher = more signal
Sequence of Left-right determination factor 2 (Homo sapiens) (O00292 whole entry, looked up): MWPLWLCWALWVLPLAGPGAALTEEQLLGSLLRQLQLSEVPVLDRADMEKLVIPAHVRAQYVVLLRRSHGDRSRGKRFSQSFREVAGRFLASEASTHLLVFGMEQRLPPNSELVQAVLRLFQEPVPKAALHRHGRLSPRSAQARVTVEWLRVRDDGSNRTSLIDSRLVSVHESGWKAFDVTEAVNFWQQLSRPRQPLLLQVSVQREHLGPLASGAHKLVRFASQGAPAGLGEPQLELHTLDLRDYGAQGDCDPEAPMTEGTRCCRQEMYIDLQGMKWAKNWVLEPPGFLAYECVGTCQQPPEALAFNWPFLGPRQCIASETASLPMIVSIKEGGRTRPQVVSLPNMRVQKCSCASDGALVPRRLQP

[4] = biological target: Calmodulin-1 (Homo sapiens) (UniProt P0DP23); assay: small molecules binding calmodulin-1 with EGTA – biochemical, small-molecule microarray, Cy5-labelled CALM1, profiling panel (AID 1111); conditions: Cy5-CALM1 binding fluorescence, higher = more signal;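 note: labelled calmodulin applied in Tris saline Tween buffer holding calcium plus EGTA and DTT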
[5] = biological target: Calmodulin-1 (Homo sapiens) (UniProt P0DP23); assay: small molecules binding Ca-loaded calmodulin-1 – biochemical, small-molecule microarray, Cy5-labelled CALM1, plus calcium, artefact control for SMM control-protein annotation, profiling panel (AID 1112); conditions: Cy5-CALM1 binding fluorescence, higher = more signal;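 note: score merges spot fluorescence with signal to noise from triplicate slides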
[6] = probe aWnt5a binding to arrayed compounds – biochemical, biotinylated probe, 635/667 nm fluorescence, primary screen (AID 1113); conditions: small-molecule microarray, higher = more signal;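 note: score merges 667 nm fluorescence intensity with signal-to-noise per printed feature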
[7] = probe aShh binding to arrayed compounds – biochemical, biotinylated probe, 635/667 nm fluorescence, primary screen (AID 1114); conditions: small-molecule microarray, higher = more signal;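 note: probe is biotin-labelled aShh protein from a stem cell growth factor screen; measures binding of labelled protein to compounds printed on the slide; score merges feature fluorescence at 667 nm with signal-to-noise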
[8] = probe aNog binding to arrayed compounds – biochemical, biotinylated probe, 635/667 nm fluorescence, primary screen (AID 1115); conditions: small-molecule microarray, higher = more signal;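 note: probe is biotinylated aNog protein used at 0.15 µg/mL for 1 h at 4 C; z-score combines 667 nm fluorescence of each spot with its signal to noise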
[9] = biological target: Torsin-1A-interacting protein 1 (Homo sapiens) (UniProt Q5JTV8); assay: compound microarray binding of lysate hLAP1 – cell lysate, small-molecule microarray, COS7 lysate, 635/667 nm fluorescence, primary screen (AID 1116); conditions: 635 nm fluorescence, higher = more signal
Sequence of Torsin-1A-interacting protein 1 (Homo sapiens) (Q5JTV8 whole entry, looked up): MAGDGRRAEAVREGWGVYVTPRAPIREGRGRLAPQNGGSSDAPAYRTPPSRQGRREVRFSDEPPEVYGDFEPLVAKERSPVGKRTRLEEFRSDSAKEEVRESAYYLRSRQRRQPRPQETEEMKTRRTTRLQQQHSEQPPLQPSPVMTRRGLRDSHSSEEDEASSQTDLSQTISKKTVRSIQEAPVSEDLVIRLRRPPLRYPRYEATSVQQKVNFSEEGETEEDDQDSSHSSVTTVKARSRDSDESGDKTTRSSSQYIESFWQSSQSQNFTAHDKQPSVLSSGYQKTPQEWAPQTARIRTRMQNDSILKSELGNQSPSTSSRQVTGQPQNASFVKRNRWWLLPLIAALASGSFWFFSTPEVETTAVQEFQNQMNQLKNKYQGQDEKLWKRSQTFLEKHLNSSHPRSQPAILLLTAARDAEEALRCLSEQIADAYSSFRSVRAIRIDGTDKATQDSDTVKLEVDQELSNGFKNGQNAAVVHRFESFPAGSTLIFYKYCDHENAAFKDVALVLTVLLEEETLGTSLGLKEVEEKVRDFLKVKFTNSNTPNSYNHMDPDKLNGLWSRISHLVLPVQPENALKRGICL

[10] = biological target: Alpha-bungarotoxin (Bungarus multicinctus) (UniProt P60615); assay: compounds binding labelled alpha-BTX control protein – biochemical, small-molecule microarray, Alexa647 label, 635/667 nm fluorescence, artefact control for SMM control protein annotation, profiling panel (AID 1117); conditions: alpha-BTX-A647 binding fluorescence, higher = more signal
Sequence of Alpha-bungarotoxin (Bungarus multicinctus) (P60615 whole entry, looked up): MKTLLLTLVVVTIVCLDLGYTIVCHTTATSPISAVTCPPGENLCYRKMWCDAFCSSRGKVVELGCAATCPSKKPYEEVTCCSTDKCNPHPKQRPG

SMILES	composite z-score [1]	z-score [2]	composite z-score [3]	composite z-score [4]	composite z-score [5]	composite z-score [6]	composite z-score [7]	composite z-score [8]	composite z-score [9]	composite z-score [10]
COc1ccc([Si](C)(C)[C@@H]2[C@@H](CCO)O[C@]3(C(=O)N(Cc4cccc(N5C(=O)c6cccc7cccc5c67)c4)c4ccccc43)[C@H]2C)cc1	1.21	-4.47	-0.385	0.831	0.978	-0.0758	0.0815	0.0601	0.0561	0.578
CN1C(=O)C2C=CC(C(O)c3c(F)cccc3Cl)N(Nc3ccccc3)C2C1=O (stereo not given)	1.19	-0.659	-0.445	1.45	0.496	-0.0276	0.432	0.707	0.0127	0.904
COC1(C)CN(Cc2ccccc2Br)[C@H](/C=C/c2ccccc2)[C@H](Cc2ccccc2)O1 (stereo not given in full)	-0.579	-1.58	-0.137	-0.0755	-0.412	-0.176	-0.291	-0.169	-0.631	-0.0462
O=C1c2ccccc2[C@](Cc2ccccc2I)(C(=O)NCCN2CCOCC2)[C@H](c2ccc(CO)cc2)N1Cc1ccccc1	1.41	-1.79	0.522	1.25	0.295	0.359	0.385	0.482	0.496	1.64
COc1cc2c(cc1OC)CN(C(=O)[C@H]1[C@@H]3C(=O)O[C@@H](c4ccccc4)[C@@H](c4ccccc4)N3[C@@H](c3ccc(OCCO)cc3)[C@]13C(=O)Nc1ccc(C#CC4(O)CCCCCC4)cc13)CC2	1.43	-1.33	1.15	0.91	0.765	-0.236	-0.882	1.72	0.964	0.691
C=C(CCCC)C(=O)CC[C@@H](OC(=O)c1cccnc1)c1ccccc1OCCO	-0.266	-3.05	-0.0055	-1.11	-1.07	-0.091	-0.138	-0.117	0.684	0.583
O=C1O[C@@H](c2ccccc2)[C@@H](c2ccccc2)N2[C@@H](c3ccc(O)cc3)[C@]3(C(=O)Nc4ccccc43)[C@@H](C(=O)Nc3nc4ccccc4s3)[C@H]12	1.36	-2.35	0.0034	1.28	-0.596	0.0495	0.0815	-0.179	0.0579	1.32
CC1CC/C=C\[C@H]2OC34C=CCN(CCN5CCOCC5)C(=O)[C@H]3N(CCO)C(=O)[C@@H]4C2C(=O)O1 (stereo not given in full)	-1.99	-0.504	-1.2	-0.714	-0.307	-0.166	-0.154	-0.145	0.0159	-1.02
C=CCOC(=O)[C@H]1[C@@H]2C(=O)O[C@@H](c3ccccc3)[C@@H](c3ccccc3)N2[C@@H](c2ccc(OCCOC(=O)[C@H]3C[C@H]4C(=O)N[C@@H](CCCC[N+](C)(C)C)C(=O)N4[C@H]3c3cccc(OCCO)c3)cc2)[C@]12C(=O)Nc1ccc(I)cc12	0.62	-1.38	0.73	0.727	0.119	-0.0721	-0.138	0.0051	0.62	0.113
CC(C)C[C@@H]1NC(=O)[C@H]2C[C@@H](C(=O)NCCCCCC[N+](C)(C)C)[C@@H](c3cccc(OCCO)c3)N2C1=O	-0.209	1.79	0.538	-0.432	-0.738	-0.152	-0.0035	-0.378	0.501	0.0962
CC(=O)N1Cc2ccccc2C[C@]2(N=C(c3ccc(OCCCO)cc3)O[C@@H]2c2ccccc2)C1=O	1.1	-1.56	0.179	1.01	0.446	-0.13	0.163	0.682	1.78	1.64
CC(C)CCC[C@@H](C)[C@H]1CC[C@@]2(C)C3=C(CC[C@]12C)[C@@]1(C)CC[C@H](OC(=O)c2ccc(Br)cc2)C(C)(C)C1CC3 (stereo not given in full)	-0.298	0.132	0.711	0.132	-0.442	-0.157	-0.0977	-0.18	0.162	0.204
C=CCOC(=O)[C@@H]1[C@H]2C(=O)O[C@H](c3ccccc3)[C@H](c3ccccc3)N2[C@H](c2ccc(OCCOC(=O)[C@H]3C[C@H]4C(=O)N[C@@H](CC(C)C)C(=O)N4[C@H]3c3ccc(O)cc3)cc2)[C@@]12C(=O)Nc1ccc(I)cc12	0.719	-0.866	0.808	0.0847	-0.481	-0.0478	0.235	0.135	0.859	2
COC(=O)c1c(CC[C@@H](CO)NC(=O)N[C@H](Cn2cc(-c3ccccc3C)nn2)C(C)C)oc(C(C)=O)c1C(=O)OC	-0.794	-0.515	-0.645	-0.0696	-0.637	-0.169	-0.0553	0.0099	0.441	0.879
COC(=O)[C@]1(CCS(=O)(=O)c2ccccc2)N=C(c2ccc(OCCCO)cc2)O[C@@H]1c1ccccc1CN=[N+]=[N-]	1.41	-2.98	0.0011	0.631	-0.48	0.0785	-0.0035	1.02	0.879	0.969
CCOC(=O)C[C@H]1[C@H](OC(=O)c2ccccc2-c2ccccc2)[C@@H](NC(=O)c2ccc3ccccc3n2)c2cc(OCCCO)ccc2N1C(=O)c1ccc2ccccc2n1	0.437	-0.863	0.152	-0.0654	-0.127	-0.174	-0.265	-0.328	0.358	0.567
O=C1NC(=O)C2C1C=CC(C(O)c1cc(C(F)(F)F)cc(C(F)(F)F)c1)N2Nc1ccc(Cl)cc1Cl (stereo not given)	-0.158	-0.99	-0.256	1.91	1.29	-0.0405	0.431	0.676	1.86	0.526
